Assays:
Test in all cases: PBM binding z-score (relative to random genomic background probes); higher = stronger binding; sequences stand for … in GC…GCGATTGACAGCGTAGAATGAAGG
[1] = test system: FXR:RXRa (NR concentration 270 nM, RXRa partner concentration 90 nM)
How it was run: (§1)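 For binding z-scores, the reference was random background probes on custom Agilent 4×180K protein-binding microarrays. These arrays were incubated 1 h with ligand-free nuclear receptor dimers in PBS pH 7.4, 2% milk, 0.02% Triton X-100, 1 mM DTT, 0.2 mg/mL BSA and 0.4 mg/ml salmon testes DNA. Fluorescence was scanned after antibody detection of each partner (one per run) and regression-normalized.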

[2] = test system: LXRa:RXRa (NR concentration 270 nM, RXRa partner concentration 90 nM)
How it was run: as §1

[3] = test system: LXRa homodimer (NR concentration 270 nM)
How it was run: as §1

[4] = test system: LXRb:RXRa (NR concentration 270 nM, RXRa partner concentration 90 nM)
How it was run: as §1

[5] = test system: LXRb homodimer (NR concentration 270 nM)
How it was run: as §1

[6] = test system: PPARa:RXRa (NR concentration 270 nM, RXRa partner concentration 90 nM)
How it was run: as §1

[7] = test system: PPARg:RXRa (NR concentration 180 nM, RXRa partner concentration 90 nM)
How it was run: as §1

[8] = test system: PPARg:RXRa 270nM:90nM, anti-RXR (NR concentration 270 nM, RXRa partner concentration 90 nM)
How it was run: as §1

[9] = test system: PPARg:RXRa 30nM:10nM, anti-RXR (NR concentration 30 nM, RXRa partner concentration 10 nM)
How it was run: as §1

[10] = test system: PPARg:RXRa 90nM:30nM, anti-RXR (NR concentration 90 nM, RXRa partner concentration 30 nM)
How it was run: as §1

Sequence	PBM binding z-score [1]	PBM binding z-score [2]	PBM binding z-score [3]	PBM binding z-score [4]	PBM binding z-score [5]	PBM binding z-score [6]	PBM binding z-score [7]	PBM binding z-score [8]	PBM binding z-score [9]	PBM binding z-score [10]
CGTCCAAGCTCAAGGTCAGTGAAAGAGACTCGAA	1.45	1.33	0.213	1.25	-0.283	1.93	0.495	1.14	0.132	0.792
AGTCAAAGTTCATCTAGGTAACGTAAGATATGCT	6.73	6	5.07	3.62	1.73	4.84	6.6	6.14	3.3	5.53
TCTAGTTGGTAACGGAGGTCACACACGACGGGTA	2.77	3.39	3.31	3.27	0.826	3.7	2.37	3.33	3.38	3.55
TCGAGTAGGTTACCAATGGGGCATGCAGCTTTCT	-0.0297	0.818	-0.705	0.567	-0.608	1.07	0.261	1.08	0.922	1.1
TCTCGGAGGACACGAAAGGTCAGAGCACGACATC	2.91	3.73	3.12	3.29	0.0344	3.63	1.64	2.76	2.25	2.42
TCTTATAGGTAAAGGTGAAAGTCGAACGATATGA	1.15	1.59	0.00548	1.58	0.488	3.27	3.38	4.4	4.42	4.81
CCTTATGGGTCAAGGTTATAGCACGGGTGGTACG	4.02	2.78	0.0856	2.3	-0.169	4.23	5.35	5.19	2.54	4.72
ACTATTAGTTGACTTAGGGCAACAGATACGACGC	0.0788	0.0659	0.494	0.0147	0.162	-0.0178	0.94	0.32	0.494	0.163
TCATATAGGTAAATGTTAGGTGAAAGTCCGATCT	1.64	1.44	0.543	1.22	0.304	1.64	1.04	2.53	4.07	3.22
TCATATAGGTAAATGCTAGGTGAAAGCCCGATCT	0.778	0.754	0.00437	0.675	-0.102	1.4	0.799	2.27	3.75	3.05
CGAACGAGGGCATGAATTGATAGCAAATGCCGAT	-0.0699	-0.102	-0.436	-0.0113	-0.655	0.924	0.992	0.623	0.00744	0.388
GCTATTAGTTGAAAGGGCAACTGAATGATTCTCG	0.614	0.896	0.18	1.1	0.073	2.51	2.65	4.03	2.6	4.54
GGTATTAGTTGAAAGGGCAACCGAATGATTCTCG	1.14	1.49	1.06	1.41	0.907	2.66	3.26	5.07	3.13	4.79
CCTAGTCGGTCAGGAGGTCACACACCGGATATGA	3.96	4	2.81	3.49	0.605	4.55	4.89	5.09	3.26	4.26
ACTAGCAGGCCAAGTTTGGGTCAGTCAAACAAAG	0.028	-0.244	-0.318	-0.0247	-0.904	0.619	-0.396	-0.173	-0.835	-0.45
GGAACGAGGGCAATCGAGTTGATAGCATGGCGAT	0.644	0.434	-0.647	-0.187	-0.883	1.38	1.12	0.753	-0.285	0.268
AGATCGAGGGCAATGAGTTGATAGCACGGGTGGC	0.45	0.121	-0.246	-0.143	-0.369	1.14	1.16	0.568	0.0147	0.283
AGTCAAAGTTCACTAGGTAACGTGAGATTCAGCT	4.64	4.79	2.64	2.71	0.742	4.57	7.14	6.33	3.41	5.47
GCACACAGGTGAAACGCAGGTAACTCAGGGTGGC	0.021	0.302	-0.342	-0.349	-0.845	0.939	0.853	0.355	-0.481	-0.0562

Reference: the supplement of paper PMC6555819
